Pf Dd2 growth – qHTS Primary assay for Inhibitors of Plasmodium falciparum Dd2 growth in vitro; Potency, µM (top dose mostly 28.9 µM), without a hit: top-dose activity, negative = inhibition, usual class: inhibitors; P. falciparum Dd2 growth, SYBR Green, 72 h; AID 1347417, 2020; 4.3% of 120,000 active; active means well fitted inhibition curve with a large enough effect;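 further: plate controls were DMSO vehicle for no effect and reference drug for full effect; nearly all actives have a fitted effect of over 65% in size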
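Infected erythrocytes (Dd2, 0.3% parasitemia, 2.5% hematocrit final) are added to compound in RPMI-1640/Albumax II medium, grown 72 h at 37C in low oxygen, then lysed with saponin/Triton-X containing SYBR Green and read by fluorescence.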
* = called active by the depositor; i = inactive; [ ] = dose if it differs, or a comment. The sample as a whole holds a higher share of hits than the screen did. Potency means the concentration at half of the fitted maximal effect.

SMILES	Pf Dd2 growth
CC(C)c1cc(C(=O)N2CC[C@H](CO)[C@H](O)C2)cs1	1%
CC(=O)N1CC(CO)C2(CCN(Cc3ccc(C)o3)CC2)C1 (stereo not given)	-9%
CCOc1ccc(-c2cn3c(n2)sc2cc(C(=O)NCCCN(CC)CC)ccc23)cc1	2.8µM*
Cc1ccn2c(NC(=O)c3cccc(Cl)c3)c(-c3ccccc3)nc2c1	-19%
CC(=O)Nc1ccc(Nc2nc3c(S(=O)(=O)c4cc(C)ccc4C)nnn3c3ccsc23)cc1	-24%
COc1cc(C2c3c(-c4cc(C)ccc4O)n[nH]c3C(=O)N2Cc2ccco2)cc(OC)c1OC (stereo not given)	i
CCc1ccc(CNC(=O)c2nnn3cc(C)[nH]c(=O)c23)cc1	7.9µM*
O=C1NC2(CCCN(C(=O)c3cccnc3)C2)COc2ccccc21 (stereo not given)	i
Cc1ccccc1C(=O)N1CCCN(c2nnc3ccc(Cl)cn23)CC1	i
O=C(c1ccccc1)N1CCC2(C1)C(=O)N(Cc1ccccc1)c1ccccc12 (stereo not given)	i
Cc1nc(C(C)C)sc1C(=O)N1CCCC(OCc2ccccn2)C1 (stereo not given)	-1%
COC(=O)[C@H](NC(=O)[C@@H]1[C@@H](NC(=O)Nc2cccc(OC)c2)CCN1C(=O)CSC)C(C)C	15%
Cc1ccc(NC(=O)N[C@@H]2C=C(C(=O)NCC(N)=O)C[C@@H](O)[C@@H]2O)cc1	6%[44.1 µM]
CCCc1noc(-c2cn(C3CCN(C(=O)c4ccco4)CC3)nn2)n1	i
CNC(=O)N1C[C@@H](CN(C)C)[C@H](NC(=O)c2ccco2)C1	16%
N#Cc1cccc(CN2C[C@@H](CO)[C@H](NC(=O)c3ccccc3)C2)c1	-17%
O=C(c1ccccn1)N1CCCC2(CC(c3ccccc3)=NO2)C1 (stereo not given)	20%
COC1C(=O)N(c2cccc(F)c2)C12CCN(C(=O)C(C)C)CC2 (stereo not given)	-11%
CC(=O)NC1(C)CCN(Cc2ccc(-c3ccc(N4CCOCC4)cc3)cc2)C1 (stereo not given)	-21%[44.1 µM]
CCOc1ccc(-c2cc3c(=O)n(CCNC(=O)c4ccc(Cl)cc4)ccn3n2)cc1	0%
COCCN1CCOC2(CCN([S+](=O)([O-])c3ccccc3C)CC2)C1=O	-24%[44.1 µM]
O=C1CC2CCN(C(=O)Cc3ccccc3)CC2CCN1 (stereo not given)	133%[44.1 µM]
O=C(NCC1CC1)c1cccc(OC2CN(C3CCSCC3)C2)c1	-9%
Cc1nonc1CN(C)C(=O)CC(c1ccccc1)c1cccc(Cl)c1 (stereo not given)	-21%
CCOC(=O)C1CCCN(C(=O)Cn2ncc3c4ccccc4n(Cc4ccccc4)c3c2=O)C1 (stereo not given)	0%
SMILES	Pf Dd2 growth
CCC(=O)C1=C(c2ccc(Cl)cc2)N(C(=O)CC)n2c(C)nnc2S1	2.8µM*
CC1CCCCN1Cc1c(O)ccc2c(=O)c(-c3ccccc3)coc12 (stereo not given)	10µM*
CCN1C(=O)CCN(C(=O)c2ccc3cc[nH]c3c2)CC12CCOCC2	7%
O=C(C[C@H]1NC(=O)c2ccccc2NC1=O)Nc1nc(-c2cccnc2)cs1	i
CCCS(=O)(=O)c1nc(S(=O)(=O)c2ccc(C)cc2)c(NCC(C)C)s1	8.9µM*
O=C1COc2ccc(-c3ccncc3)nc2CN1Cc1ccc(C(F)(F)F)cc1	-33%[44.1 µM]
Cn1cncc1C(=O)N1CC(F)(F)C[C@H]1c1nc(C2CC2)no1	34%
CCC(CC)C(=O)NC[C@@H]1C=C(C)[C@H](Cc2nc3ccc(F)cc3[nH]2)C[C@H]1C(C)C	i
O=C1[C@H]2CN(Cc3ccc(C(F)(F)F)cc3)C[C@H]2C(=O)N1CCc1ccccc1	i
COCCCNC(=O)[C@@H]1Cc2cn(Cc3nccn3C)c3cccc(c23)[C@H](CC(C)C)N1	-4%[44.1 µM]
COc1cc(C2c3c(oc4ccc(C)cc4c3=O)C(=O)N2Cc2ccccc2)ccc1O (stereo not given)	-23%
c1ccc(-c2ccc(CN3CCCC3)cc2)c(CN2CCOCC2)c1	8.9µM*
COc1cc(OC)c(C2C(C(=O)Nc3ccccc3)=C(C)Nc3ncnn32)cc1OC (stereo not given)	4%
CCCNC(=O)C(NC(=O)c1cccc(OC)c1)C1CCN(C(=O)c2cccc(F)c2)CC1 (stereo not given)	i
OC1CCOC2(CCN(Cc3ccncc3)CC2)C1 (stereo not given)	6%
Cc1ccccc1OCC(=O)NCc1nnc2c(-c3nc(C4CC4)no3)cccn12	i
CCCNC(=O)N1CCC(O)(c2cnc(CN3CCC3)s2)CC1	i
O=C(Nc1nc2n(n1)C(c1ccc(F)cc1)C=C(c1ccc(Cl)cc1)N2)c1ccc([N+](=O)[O-])cc1 (stereo not given)	4µM*
CCN(C(=O)c1ccc2c(c1)N(S(C)(=O)=O)CC2)c1ccccc1	-14%
Cc1cc(C(=O)N2CCCC(c3nnc(Cn4ccnc4C)n3C)C2)no1 (stereo not given)	-2%
O=C(Nc1ccc(Cl)c(-c2nc3cc(Cl)ccc3o2)c1)c1cc2ccccc2o1	2%
O[C@H]1[C@H](NCc2ccccn2)[C@H]2CO[C@H](O2)[C@@H]1N1CCC(Cc2ccccc2)CC1	-19%[44.1 µM]
CN1CCCN(C(=O)CCc2ccccc2)c2ccccc21	i
CCn1cc2nc(SCc3ccccc3)n(Cc3ccc(C)cc3)c(=O)c2n1	1%
Cc1ccc(Cn2c(SCc3ccc(C(=O)N4CCCCCC4)cc3)nc3ccncc32)cc1	11µM*
SMILES	Pf Dd2 growth
O[C@H]1CC[C@@H](Cc2cc(COc3ccccc3)on2)O[C@@H]1CNCc1cccc(Cl)c1	1.3µM*
COc1ccc(CC(=O)N2CCn3c(nnc3-c3ccc(OC)cc3)C2)cc1	0%
COc1ccc2nc(N(Cc3cccnc3)C(=O)C3COc4ccccc4O3)sc2c1 (stereo not given)	i
COc1ccc(Cl)cc1-c1ccc2c(c1)C(=O)N1CCN(C(=O)C3CC3)C[C@@H]1C(=O)N2	13µM*
COc1ccc(-n2c(SCC(=O)NCc3ccc(C)cc3)nc3n[nH]c(C)c3c2=N)cc1	10µM*
Cc1cccc(NC(=O)CSC2=Nc3ccccc3C3=NC(CC(=O)NCc4cccs4)C(=O)N23)c1 (stereo not given)	3.2µM*
CC1=C[C@@H](CNCCN2CCOCC2)[C@H](C(C)C)C[C@H]1Cc1nnc(-c2ccccc2)o1	4µM*
Cn1nccc1CCC(=O)N1CC[C@@]2(O)CCN(C(=O)C3CCC3)C[C@H]2C1	-1%
COc1ccc2c(c1)c(=O)c(C(=O)c1ccc(C)cc1)cn2Cc1ccccc1F	13µM*
O=C1CN(c2ccc(C(=O)N3C[C@@H](C(=O)O)[C@H](C4CC4)C3)cc2)C(=O)N1	-18%
Cc1cccc(NC(=O)Cn2c(N3CCCCC3)nc(C)c(C)c2=O)c1	i
O=C1N[C@@H]2CCN(S(=O)(=O)c3cccc(F)c3)[C@@H]2C(=O)N1c1ccc(F)cc1	2%[44.1 µM]
CCn1ncc(N2CCCC(CC(=O)NCc3cccc(C)c3)C2)cc1=O (stereo not given)	i
CN1CCC(C(=O)N2Cc3ccccc3CC3(CCN(Cc4ccc(O)cc4)C3)C2)CC1 (stereo not given)	0%
CCCS(=O)(=O)N1CCCC1C(=O)Nc1ccccc1-c1ccc(OC)cc1 (stereo not given)	5%
